PubChem BioAssay (NCATS)
Results filed as inconclusive are left out. Where a call stands in place of a potency, no number is given. Values without a mark were called inactive. Calls of active or inactive are those of the source. Calls come from the whole dose curve; as a rule, active = well fitted curve in the direction sought with a large enough effect; inconclusive = small, poorly fitted or top-dose-only effect, or another doubt; inactive = no such curve, though single readings can be large; an effect the other way counts as inactive or inconclusive.

What was measured:
[1] = qHTS to identify inhibitors of the type 1 interferon - major histocompatibility complex class I in skeletal muscle: primary screen against the NCATS Mechanism Interrogation Plate v5.0 (MIPE) Libary (AID 1347411); details: iHSKM cells + IFN-b, HiBiT-tagged MHC-I luminescence, 24 h; series mostly up to 45.8 µM; note: nearly all actives have a fitted effect of over 65% in size; note: potency is the fitted concentration of half-maximal effect
Method in brief: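 Luminescence from CRISPR HiBit-tagged endogenous HLA-B in human myoblasts reported MHC class I level after 24 h of IFN-beta (4 ng/ml) plus compound. Compounds ran as 11-point 1:3 series, top 46 uM final.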

[2] = test system: Zika virus NS2B-NS3 protease (unlinked complex); experiment: Primary screen GU Rhodamine qHTS for Zika virus inhibitors: Unlinked NS2B-NS3 protease assay (AID 1347159); details: Recombinant ZIKV NS2B-NS3 protease, Rhodamine110 substrate fluorescence; series mostly up to 107 µM; note: nearly all actives have a fitted effect of over 60% in size; note: potency is the fitted concentration of half-maximal effect
Method in brief: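 In dose–response format, inhibition of unlinked protease (25 nM) was measured with 1.5 microM bis-peptide Rhodamine110 substrate. Aprotinin served as the intraplate control.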

[3] = test system: Zika virus NS2B-NS3 protease (linked construct); experiment: Primary screen NINDS Rhodamine qHTS for Zika virus inhibitors (AID 1347160); details: purified NS2B-NS3 protease, Rhodamine110 substrate fluorescence; series mostly up to 57.1 µM; note: nearly all actives have a fitted effect of over 55% in size; note: potency is the fitted concentration of half-maximal effect
Method in brief: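 Each compound, titrated, sat 15 min with 25 nM linked protease before 1.5 microM Rhodamine110 substrate went in. Fluorescence gain over the next 15 min, in pH 8.0 Tris with Tween 20, gave Hill-fitted curves.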

[4] = qHTS to identify inhibitors of the type 1 interferon - major histocompatibility complex class I in skeletal muscle: primary screen against the NCATS Pharmaceutical Collection (AID 1347407); details: human skeletal muscle cells, IFN-b-induced MHC-I HiBiT luminescence, 24 h; series mostly up to 45.9 µM;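 note: luminescence of HiBiT knocked into endogenous HLA-B as interferon-induced MHC class I level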
Method in brief: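 A qHTS format is used: 8-point, 1:5 compound series with 46 uM top final concentration, applied alongside 4 ng/ml IFN-beta to HLA-B*08:01-HiBiT knock-in myoblasts. Luminescence is measured after 24 h treatment.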

[5] = target: Protein phosphatase 1D (Homo sapiens) (UniProt O15297); experiment: RapidFire Mass Spectrometry qHTS Assay for Modulators of WT P53-Induced Phosphatase 1 (WIP1) (AID 1347424); details: WIP1 dephosphorylation of phosphopeptide, RapidFire MS; series mostly up to 63 µM;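 note: amount of dephosphorylated VEPPL-S-QETFS peptide product formed by WIP1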
Method in brief: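 RapidFire mass spectrometry measured dephosphorylated peptide after 5 min room-temperature reaction of 2 uM VEPPL-pS-QETFS with 10 nM WIP1 (50 mM Tris-HCl pH 7.5, 30 mM MgCl2, 0.1 mM EGTA, BSA), following 1 hr compound preincubation; 1 uM isotope-labelled product standard.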

[6] = target: Protein phosphatase 1D (Homo sapiens) (UniProt O15297); experiment: Rhodamine-PBP qHTS Assay for Modulators of WT P53-Induced Phosphatase 1 (WIP1) (AID 1347425); details: recombinant WIP1, Rhodamine-PBP phosphate fluorescence, real-time; series mostly up to 57.5 µM
Method in brief: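 WIP1 (5 nM final) was preincubated with compound for 1 hour at room temperature. It then dephosphorylated 10 uM VEPPL-pS-QETFS peptide in Tris-HCl pH 7.5 with 30 mM MgCl2. Released Pi was detected by 10 uM Rh-PBP fluorescence (ex 525/em 598 nm) read at 1-min intervals for 11 min, as delta f1 - f0.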

Furin (Homo sapiens) = Furin (Homo sapiens) (UniProt P09958); experiment: Furin counterscreen qHTS for Zika virus inhibitors (AID 1347149); details: furin enzymatic counterscreen, fluorogenic substrate; series mostly up to 114 µM;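 note: purified recombinant full-length human furin enzyme at 5 nM; fluorescence gain from furin cutting a BOC-RVRR-AMC peptide substrate over 15 min; top concentration of the series differs between compounds; nearly all actives have a fitted effect of over 70% in size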
Method in brief: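 Counterscreen measures cleavage of 2 microM BOC-RVRR-AMC, below its ~15 microM Km, by 5 nM full-length human furin at pH 7.0 after a 15-min compound preincubation. Inhibition derives from the 15-min fluorescence increase at 37C.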

[7] = test system: Zika virus NS2B-NS3 protease (unlinked); experiment: Optimization of GU AMC qHTS for Zika virus inhibitors: Unlinked NS2B-NS3 protease assay (AID 1347151); details: recombinant ZIKV NS2B-NS3 protease, fluorogenic AMC substrate; series mostly up to 114 µM; note: nearly all actives have a fitted effect of over 80% in size
Method in brief: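 In this qHTS, compounds acted on 25 nM unlinked Zika NS2B–NS3 in pH 8.0 Tris/Tween buffer. Cleavage of an AMC peptide ran 15 min at room temperature, to about 20% conversion.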

[8] = Vero cells viability qHTS for Zika virus inhibitors (AID 1347167); details: cytotoxicity counter-screen (Zika); series mostly up to 45.9 µM
Method in brief: (§1)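 Luminescent ATP readout (CellTiter Glo) after 30 min at 37 degrees C gives viability; cells in DMEM + 4% FBS were treated 24 to 48 hours with compound, following overnight attachment.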

[9] = Tertiary RLuc qRT-PCR qHTS assay for Zika virus inhibitors (AID 1347169); details: infected Vero cells, reporter luminescence, 48-72 h; series mostly up to 45.9 µM; note: nearly all actives have a fitted effect of over 55% in size; note: potency is the fitted concentration of half-maximal effect
Method in brief: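 Inhibition of ZIKV-RLuc replication in Vero cells, read as Renilla luminescence 1-1.5 hrs after live-cell substrate addition, following 48-72 hrs infection at MOI 1-2 in presence of compound.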

[10] = ZIKV-mCherry secondary qHTS for Zika virus inhibitors (AID 1347158); details: Vero cells, ZIKV-mCherry infection imaging, 48-72 h; series mostly up to 49.2 µM; note: top concentration of the series differs between compounds
Method in brief: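 Percent infection is the share of Hoechst-identified Vero nuclei with mCherry signal above 450 RFU (3 SD over negative controls). Cells were infected with recombinant ZIKV-mCherry at MOI 1 after compound addition and imaged 48–72 h later.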

[11] = test system: Zika virus NS2B-NS3 protease (linked); experiment: 384 well plate NINDS AMC confirmatory qHTS for Zika virus inhibitors (AID 1347163); details: Recombinant NS2B-NS3 protease, Ac-VKTGKR-AMC fluorescence; note: potency is the fitted concentration of half-maximal effect; nearly all actives have a fitted effect of over 50% in size
Method in brief: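 Fluorescence at 355/460 nm was read after 25 minutes of cleavage of 30 microM Ac-VKTGKR-AMC at room temperature, in the dark. Before substrate addition, compounds (up to 1 mM final) sat ~15 minutes with 5, 30 or 60 nM linked protease. Signals were normalized to no-enzyme and no-inhibitor wells.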

[12] = test system: Zika virus NS2B-NS3 protease (linked construct); experiment: 384 well plate NINDS Rhodamine confirmatory qHTS for Zika virus inhibitors (AID 1347164); details: rhodamine-110 peptide substrate fluorescence; note: potency is the fitted concentration of half-maximal effect; nearly all actives have a fitted effect of over 65% in size
Method in brief: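 Cleavage of Ac-LKRR-Rhodamine 110 (10 microM final) by linked protease (final 5, 30 or 60 nM) was followed as fluorescence at 485/538 nm after 25 min, room temperature, dark. Compounds preincubated ~15 min.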

[13] = test system: Zika virus NS2B-NS3 protease (unlinked complex); experiment: Confirmatory screen GU AMC qHTS for Zika virus inhibitors (AID 1347153); details: Recombinant NS2B-NS3 protease, AMC substrate fluorescence; series mostly up to 57.1 µM; note: nearly all actives have a fitted effect of over 70% in size
Method in brief: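 Unlinked NS2B-NS3 complex (25 nM) in 10 mM Tris-HCl pH 8.0, 0.01% Tween 20 preincubated 15 min with compound, then 10 microM Bz-Nle-KRR-AMC (Km 18.3 µM). Fluorescence change over 15 min, normalized, Hill-fitted.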

[14] = Confirmatory screen NINDS Rhodamine qHTS for Zika virus inhibitors (AID 1347161); details: purified enzyme assay, Rhodamine110 substrate fluorescence, 15 min; series mostly up to 114 µM;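 note: purified Zika NS2B-NS3 protease with linked NS2B cofactor domain and Rhodamine110 peptide substrate; nearly all actives have a fitted effect of over 60% in size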
Method in brief: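 qHTS dose-response: 25 nM linked protease, pH 8.0 Tris/Tween buffer, cpd titration, 15 min RT preinc, 1.5 microM Rhod110 peptide, 15 min reaction (~15% conversion), Ex480/Em540; 4-parameter Hill fit.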

[15] = HepG2 cells viability qHTS for Zika virus inhibitors (AID 1347168); details: Zika counter-screen; series mostly up to 45.9 µM
Method in brief: as §1

Chain of Protein phosphatase 1D (Homo sapiens) (O15297 whole entry, looked up): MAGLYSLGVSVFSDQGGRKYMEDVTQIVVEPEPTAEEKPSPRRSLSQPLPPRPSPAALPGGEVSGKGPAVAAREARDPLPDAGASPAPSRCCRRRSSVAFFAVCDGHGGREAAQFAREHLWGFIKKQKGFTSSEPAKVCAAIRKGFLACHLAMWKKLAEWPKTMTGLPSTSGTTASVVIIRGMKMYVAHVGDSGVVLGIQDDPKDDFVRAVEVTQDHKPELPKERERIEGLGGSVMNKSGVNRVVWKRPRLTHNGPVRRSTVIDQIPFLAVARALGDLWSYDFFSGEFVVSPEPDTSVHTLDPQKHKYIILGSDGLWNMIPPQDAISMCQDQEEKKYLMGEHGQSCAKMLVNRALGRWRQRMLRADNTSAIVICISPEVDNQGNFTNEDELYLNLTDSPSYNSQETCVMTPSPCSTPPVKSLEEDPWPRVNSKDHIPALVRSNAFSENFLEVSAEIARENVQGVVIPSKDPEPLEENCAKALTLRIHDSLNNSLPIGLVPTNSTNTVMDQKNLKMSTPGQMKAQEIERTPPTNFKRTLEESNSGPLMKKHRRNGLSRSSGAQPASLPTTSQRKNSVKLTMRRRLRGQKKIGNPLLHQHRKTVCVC
Chain of Furin (Homo sapiens) (P09958 whole entry, looked up): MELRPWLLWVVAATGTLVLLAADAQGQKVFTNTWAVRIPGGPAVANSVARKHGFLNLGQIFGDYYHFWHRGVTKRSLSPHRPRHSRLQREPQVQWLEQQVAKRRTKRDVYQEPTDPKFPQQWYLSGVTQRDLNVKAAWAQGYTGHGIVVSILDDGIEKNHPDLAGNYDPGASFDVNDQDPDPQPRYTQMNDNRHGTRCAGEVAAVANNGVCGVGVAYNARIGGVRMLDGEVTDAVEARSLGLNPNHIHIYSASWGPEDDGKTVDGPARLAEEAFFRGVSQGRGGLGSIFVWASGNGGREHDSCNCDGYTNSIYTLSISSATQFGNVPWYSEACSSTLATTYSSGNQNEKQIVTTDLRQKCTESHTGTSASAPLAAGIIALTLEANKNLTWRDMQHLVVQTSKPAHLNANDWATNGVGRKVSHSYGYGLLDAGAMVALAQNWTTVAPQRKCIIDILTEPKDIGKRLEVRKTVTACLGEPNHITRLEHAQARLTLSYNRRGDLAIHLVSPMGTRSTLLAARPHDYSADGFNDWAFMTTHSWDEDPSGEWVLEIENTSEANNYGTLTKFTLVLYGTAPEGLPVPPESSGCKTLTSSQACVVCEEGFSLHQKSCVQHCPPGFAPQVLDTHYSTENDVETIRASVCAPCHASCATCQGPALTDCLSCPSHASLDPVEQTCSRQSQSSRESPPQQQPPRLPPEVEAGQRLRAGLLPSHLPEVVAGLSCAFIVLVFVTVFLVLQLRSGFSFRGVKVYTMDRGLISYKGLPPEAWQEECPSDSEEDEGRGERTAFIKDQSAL

CN[C@@H]1[C@@H](O)[C@@H](O[C@@H]2[C@@H](O)[C@H](O[C@H]3O[C@H](CN)[C@@H](O)[C@H](O)[C@H]3O)[C@@H](N)C[C@H]2NC(=O)C(O)CN)OC[C@]1(C)O (stereo partly drawn)
Potency [1]: inactive

CCCCC[C@H](O)/C=C/[C@H]1[C@H](O)CC(=O)[C@@H]1CCCCCCC(=O)O
Potency [1]: inactive

CC(=O)Nc1ccc(NC(=S)NC(=O)c2ccc(C(C)(C)C)cc2)cc1
Potency [2]: inactive | Potency [3]: inactive

CC(C)Cc1ccc([C@@H](C)C(=O)NS(C)(=O)=O)cc1
Potency [1]: inactive

C/C(=C\C(=O)OCCCCCCCCC(=O)O)C[C@@H]1OC[C@H](C[C@@H]2O[C@H]2[C@@H](C)[C@H](C)O)[C@@H](O)[C@H]1O
Potency [2]: inactive | Potency [3]: inactive

CO[C@H]1C[C@@H]2CC[C@@H](C)[C@@](O)(O2)C(=O)C(=O)N2CCCC[C@H]2C(=O)O[C@H]([C@H](C)C[C@@H]2CC[C@@H](OC(=O)C(C)(CO)CO)[C@H](OC)C2)CC(=O)[C@H](C)/C=C(\C)[C@@H](O)[C@@H](OC)C(=O)[C@H](C)C[C@H](C)/C=C/C=C/C=C/1C
Potency [2]: inactive | Potency [3]: inactive

O=C(O)CCC(=O)c1ccc(-c2ccccc2)cc1
outcome [4]: inactive | outcome [5]: inactive | outcome [6]: inactive

C[C@H]1O[C@@H](O[C@H]2[C@@H](O)C[C@H](O[C@H]3[C@@H](O)C[C@H](O[C@H]4CC[C@@]5(C)[C@H](CC[C@@H]6[C@@H]5C[C@@H](O)[C@]5(C)[C@@H](C7=CC(=O)OC7)CC[C@]65O)C4)O[C@@H]3C)O[C@@H]2C)C[C@H](O)[C@@H]1O
outcome (Furin (Homo sapiens)): inactive | Potency [7]: inactive | Potency [2]: inactive | Potency [3]: inactive | outcome [8]: inactive | Potency [9]: 380 nM (active) | Potency [1]: 37 nM (active)

C=C1CC[C@H](O)CC1=C/C=C1\CCC[C@]2(C)[C@@H]([C@H](C)/C=C/[C@H](C)C(C)C)CC[C@@H]12
Potency [2]: 11.2 µM (active) | Potency [3]: 12.6 µM (active)

CNC(=O)[C@H](Cc1c[nH]c2ccccc12)NC(=O)[C@@H](CC(=O)NO)CC(C)C
Potency [1]: inactive

Cc1cc(-c2ccc(N=Nc3ccc4c(S(=O)(=O)O)cc(S(=O)(=O)O)c(N)c4c3O)c(C)c2)ccc1N=Nc1ccc2c(S(=O)(=O)O)cc(S(=O)(=O)O)c(N)c2c1O
outcome (Furin (Homo sapiens)): inactive | outcome [10]: inactive | Potency [11]: 5.62 µM (active) | Potency [12]: 8.91 µM (active) | Potency [9]: inactive

O=C(OCc1ccccc1)c1ccc(O)cc1
outcome [4]: inactive | outcome [5]: inactive | outcome [6]: inactive

CC(C)(C)c1ccc(CN2CCN(C(c3ccccc3)c3ccc(Cl)cc3)CC2)cc1 (stereo not drawn)
Potency [2]: inactive | Potency [3]: inactive

CCC[C@@H]1C[C@@H](C(=O)N[C@@H]([C@H]2O[C@H](SC)[C@H](O)[C@@H](O)[C@H]2O)[C@H](C)Cl)N(C)C1
Potency [1]: inactive

C=C1[C@H](CO)[C@@H](O)C[C@@H]1n1cnc2c(=O)[nH]c(N)nc21
Potency [2]: inactive | Potency [3]: inactive | Potency [1]: inactive

CO[C@H]1C[C@H](O[C@@H]2/C(C)=C/C[C@@H]3C[C@@H](C[C@]4(CC[C@H](C)[C@@H](C5CCCCC5)O4)O3)OC(=O)[C@@H]3C=C(C)/C(=N/O)[C@H]4OC/C(=C\C=C\[C@@H]2C)[C@]43O)O[C@@H](C)[C@@H]1O
outcome [13]: inactive | Potency [14]: inactive | outcome [8]: inactive | outcome [15]: inactive | Potency [9]: inactive

CN(C)CCCSc1ccccc1NC(=O)/C=C/c1ccccc1
outcome [4]: inactive | outcome [5]: inactive | outcome [6]: inactive

C=CC[N+]1([C@H]2C[C@H]3[C@@H]4CC[C@H]5C[C@H](O)[C@@H](N6CCOCC6)C[C@]5(C)[C@H]4CC[C@]3(C)[C@H]2OC(C)=O)CCCC1
Potency [1]: inactive

CC(=O)NCCCS(=O)(=O)O
Potency [1]: inactive

CC[C@H](CC[C@@H](C)[C@H]1CC[C@H]2[C@@H]3CC=C4C[C@@H](O)CC[C@]4(C)[C@H]3CC[C@]12C)C(C)C
Potency [1]: inactive

C[C@]12CC[C@@H]3c4ccc(OC(=O)c5ccccc5)cc4CC[C@H]3[C@@H]1CC[C@@H]2O
Potency [3]: inactive
